Holding throughout (type): functional
In assay [1] the test system is Plasmodium falciparum. Nature of the assay: GSK_TCMDC: Inhibition of Plasmodium falciparum 3D7 in whole red blood cells, using parasite LDH activity as an index of growth. Test compounds present at 2uM.
Assay [2] concerns Plasmodium falciparum. Briefly: GSK_TCMDC: Inhibition of Plasmodium falciparum Dd2 in whole red blood cells, using parasite LDH activity as an index of growth. Test compounds present at 2uM.
Assay [3] deals with HepG2. Briefly: GSK_TCMDC: Percent inhibition of human HepG2 cell line. Test compounds present at 10uM.

The term Inhibition denotes how much of the control response was suppressed. High values mean a strong effect, low ones a weak effect. Take `COc1ccccc1N1CCN(Cc2cc(C(C)C)c(C)cc2O)CC1`: the Inhibition was determined as 97% in assay [1], 98% in assay [2] and 7% in assay [3].
For the compound `Br.COc1nc(-n2ccc(=N)cc2)nc2ccccc12`, the Inhibition in assay [1] amounted to 90%; in assay [2], 45%; in assay [3], 15%.
Take `CCc1sc(-c2cc(Cl)ccc2OC)nc1C(=O)NCCN1CCCCC1.O=C(O)C(F)(F)F`: the Inhibition is reported as 100% in assay [1], 28% in assay [2] and 3% in assay [3].
Turning to `O=C(Nc1cc(C(F)(F)F)ccc1-n1cncn1)C1(c2ccccc2)CC1`, the Inhibition is on record as 100% in assay [1], 100% in assay [2] and 11% in assay [3].
With `CCCCCN1CCC(NS(=O)(=O)c2ccc(C(=O)Nc3cccc(C(F)(F)F)c3)cc2)C1.O=C(O)C(F)(F)F` (centres undefined), the Inhibition in assay [1] is 94%; in assay [2] it was 0%; in assay [3], 14%.
Consider `CC(C)N1CCN(C(CN2CCN(CCCOc3ccc4nonc4c3)CC2)c2ccc(F)cc2)CC1.Cl` (centres undefined), for which the values for the Inhibition in assay [1], in assay [2] and in assay [3] were 97%, 40% and 0%, respectively.
The corresponding values for `Cl.N=C1C=C(N)C(=O)c2ccccc21` are 81%, 85% and 99%.
For the compound `CCCCn1c(Sc2ccc(C#N)c([N+](=O)[O-])c2)nnc1-c1cccc(Cl)c1`, the Inhibition worked out at 96% in assay [1], 87% in assay [2] and 30% in assay [3].
In the case of `Cc1ccc(C(=O)Nc2cc(C(F)(F)F)cc(C(F)(F)F)c2)cc1[N+](=O)[O-]`, the results for the Inhibition in assay [1], in assay [2] and in assay [3] were 100%, 61% and 17%, respectively.
For `O=C(C=Cc1ccc(Cl)c(Cl)c1)NCCCCCN1CCCC(CCCNC(=O)c2cccs2)C1` (centres undefined), the Inhibition is 89% in assay [1], 0% in assay [2] and 24% in assay [3].
`O=[N+]([O-])c1ccc(-c2ccc(C=NNc3nc(Nc4ccccc4)nc(Nc4ccccc4)n3)o2)cc1`: the Inhibition in assay [1] turned out to be 91%; in assay [2] it was 12%; in assay [3], 0%.
As for `FC(F)(F)c1cnc(Sc2nnc(-c3ccco3)o2)c(Cl)c1`, the results for the Inhibition in assay [1], in assay [2] and in assay [3] were 98%, 97% and 0%, respectively.
Turning to `CC(C)Oc1cc2c(cc1NS(=O)(=O)c1ccc(-c3ccc(Cl)s3)cc1F)CCN(C)CC2.Cl`, the Inhibition in assay [1] is 99%; in assay [2], 1%; in assay [3], 23%.
The matching figures for `Cl.FC(F)(F)c1ccccc1OCc1cc(-c2ccncc2)c(COc2ccccc2C(F)(F)F)cc1C1=CCNCC1`: 98%, 81% and 31%.
For the compound `COc1ccccc1NC(=O)Nc1ccc(-c2ccc(-c3nc4cccc(C)c4[nH]3)s2)cc1`, the Inhibition in assay [1] is on record as 100%; in assay [2] it was 99%; in assay [3], 71%.
Take `Cc1cc(C2CCN(CCCCNC(=O)c3ccc(NC(=O)c4ccc(Cl)cc4)cc3)CC2)c(C)cc1OCc1nccn1C.Cl`: the Inhibition in assay [1] is recorded as 100%; in assay [2], 98%; in assay [3] it was 18%.
Consider `Cc1[nH]cc(Br)c(=O)c1-c1ccc(Oc2ccc(OC(F)(F)F)cc2)cc1`, for which the Inhibition came to 96% in assay [1], 92% in assay [2] and 22% in assay [3].
For the compound `O=C(Nc1ccc(Cl)c(-c2nc3ccccc3[nH]2)c1)c1ccc(-c2ccc(Cl)cc2)o1`, the Inhibition in assay [1] was 89%; in assay [2] it was 22%; in assay [3] it was 16%.
Take `CC(=O)Nc1ccc(C(=O)Nc2ccc(-c3cccc(-c4nc5cc(F)ccc5[nH]4)c3)cc2)cn1`: the Inhibition in assay [1] came to 100%; in assay [2], 84%; in assay [3] it was 13%.
`Oc1ccc2[nH]cc(C3CCN(CCC(c4ccccc4)c4ccccc4)CC3)c2c1`: the Inhibition in assay [1] came out at 90%; in assay [2], 42%; in assay [3], 27%.
As to `COc1ccc(CCNC(=O)c2cnc3c(c2)nc(-c2c[nH]c(-c4ccccc4)n2)n3CCc2c[nH]cn2)cc1`, the Inhibition amounted to 96% in assay [1], 70% in assay [2] and 16% in assay [3].
As for `COc1ccc(C(=O)N2CCC(C(=O)NC(C)c3ccc(-n4ccnc4)cc3)CC2)c2ccccc12` (centres undefined), the results for the Inhibition in assay [1], in assay [2] and in assay [3] were 83%, 79% and 12%, respectively.
`CC(C)(C)c1ccc2oc(=O)n(C3CCN(C(=O)c4ccc([N+](=O)[O-])o4)CC3)c2c1`: the Inhibition in assay [1] was determined as 94%; in assay [2], 87%; in assay [3], 0%.
Take `Cl.NC(=O)c1cnc2cc(-c3ccoc3)ccc2c1Nc1ccc(NC(=O)Nc2ccccc2Cl)cc1`: the Inhibition is 100% in assay [1], 76% in assay [2] and 39% in assay [3].
As to `COc1ccc(-c2cccc(NC(=O)c3ccc(Cl)cc3)c2)cc1CN(C)CCN(C)C.O=C(O)C(F)(F)F`, the Inhibition in assay [1] is 99%; in assay [2], 61%; in assay [3], 37%.
Regarding `O=C(Nc1ccc(Cn2ncc(N3CCCNCC3)c(Cl)c2=O)cc1)Nc1ccc(F)cc1[N+](=O)[O-]`, the Inhibition stood at 90% in assay [1], 0% in assay [2] and 11% in assay [3].
The matching figures for `COc1ccc2c(ccc3c2ncc2c(=O)n(-c4ccccc4)[nH]c23)c1`: 95%, 92% and 0%.
The corresponding values for `CCc1ccc(C(=O)Nc2cccc(CN3CCCN(Cc4ccc(O)cc4)CC3)c2)cc1.O=C(O)C(F)(F)F` are 100%, 74% and 11%.

Values taken from ChEMBL document CHEMBL1157539, “Thousands of chemical starting points for antimalarial lead identification” (Nature, 2010).
